# Only some compounds are listed: those with a hit (about 3.9% of all), similar ones and a draw of the others.
# Bead autofluor – counter-screen for toxin protease inhibitors: compound fluorescence; compound autofluorescence counterscreen, microsphere flow cytometry; hits give high values; fluorescence intensity (no concentration beside the values); actives 3.1% (n = 360,000); AID 624483; in the data active = fluorescence intensity above about 16000
# SARS 3CLpro inh – SARS-CoV 3CLpro protease inhibition; AID 1706; recombinant SARS-CoV 3CLpro, quenched FRET peptide cleavage; inhibition, % at 6 µM; P0C6X7; actives 0.14% (n = 290,000); in the data active = inhibition above about 12%
# Anthrax LF prot – anthrax lethal factor protease inhibition; multiplex microsphere protease cleavage assay, LF; actives 0.12% (n = 360,000); inhibition, % at 10 µM; AID 588501; in the data active = inhibition above about 30%; also: plate controls were buffer without enzyme for full effect and enzyme alone for no effect
# Target sequence (P15917 whole entry, looked up): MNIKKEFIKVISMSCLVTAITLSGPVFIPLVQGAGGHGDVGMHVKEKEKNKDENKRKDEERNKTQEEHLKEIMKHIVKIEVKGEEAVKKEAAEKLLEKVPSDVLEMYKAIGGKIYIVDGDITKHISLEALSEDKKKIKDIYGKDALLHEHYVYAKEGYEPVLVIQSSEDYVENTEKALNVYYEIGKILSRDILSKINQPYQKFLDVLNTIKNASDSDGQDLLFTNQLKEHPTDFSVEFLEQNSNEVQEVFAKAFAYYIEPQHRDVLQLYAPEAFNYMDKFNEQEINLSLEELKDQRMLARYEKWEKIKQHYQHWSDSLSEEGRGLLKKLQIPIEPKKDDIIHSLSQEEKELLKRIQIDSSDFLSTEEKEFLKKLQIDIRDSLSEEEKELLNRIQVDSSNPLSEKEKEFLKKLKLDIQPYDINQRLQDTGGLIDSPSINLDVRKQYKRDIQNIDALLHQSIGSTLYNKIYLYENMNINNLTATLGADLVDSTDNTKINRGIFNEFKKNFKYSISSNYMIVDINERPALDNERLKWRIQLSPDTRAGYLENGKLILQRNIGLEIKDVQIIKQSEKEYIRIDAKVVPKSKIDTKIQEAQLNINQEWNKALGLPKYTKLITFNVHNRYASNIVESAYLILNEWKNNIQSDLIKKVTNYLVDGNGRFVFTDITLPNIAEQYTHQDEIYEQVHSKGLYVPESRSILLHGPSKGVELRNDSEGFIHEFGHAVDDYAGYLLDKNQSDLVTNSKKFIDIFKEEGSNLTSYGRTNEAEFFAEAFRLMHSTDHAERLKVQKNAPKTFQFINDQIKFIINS
# CCHF vOTU inh-1 – blocks the CCHF virus ovarian tumor domain protease; inhibition, % at 11.5 µM; actives 0.55% (n = 370,000); AID 651958; CCHFV vOTU protease, Pep-AMC fluorescence; also: 0% = vehicle wells with enzyme and 100% = no enzyme wells
# BoNT A protease – BoNT A light chain protease inhibition; inhibition, % at 10 µM; actives 0.17% (n = 360,000); multiplex microsphere protease substrate cleavage, flow cytometry; in the data active = inhibition above about 30%; also: plate controls were buffer without enzyme for full effect and enzyme alone for no effect
# BoNT F protease – inhibitors of Botulinum neurotoxin F light chain protease. Multiplex microsphere protease cleavage assay, flow cytometry. inhibition, % at 10 µM. actives 0.22% (n = 360,000); in the data active = inhibition above about 35%, passing the limit was not always enough; also: plate controls were buffer without enzyme for full effect and enzyme alone for no effect
# CCHF vOTU inh-2 – CCHFV vOTU protease inhibition, confirmation | shares compounds with CCHF vOTU inh-1 | Recombinant CCHFV vOTU, Pep-AMC fluorescence | inhibition, % at 11.5 µM | actives 17% (n = 1,900) | AID 686976
# Active calls of the source: *; · = no result shown. Rule as the data show it, unless noted: active = inhibition above about 30%; inactive = the rest.
SMILES,Bead autofluor,SARS 3CLpro inh,Anthrax LF prot,CCHF vOTU inh-1,BoNT A protease,BoNT F protease,CCHF vOTU inh-2
COc1cc2c(cc1O)[C@@H]1Cc3ccc(OC)c(O)c3CN1CC2,6264,·,-6,105*,-1,-18,93*
Cc1cc(C(=O)Nc2cccc(S(=O)(=O)N3CCOCC3)c2)c2ccccc2n1,3612,·,-4,35*,0,-4,-4
Cc1cccc(-n2ncc3c(N)ncnc32)c1,3308,-1,2,30*,0,-2,-16
O=C(O)c1ccc(NC(=O)c2cccc(C(=O)Nc3ccc(C(=O)O)cc3)c2)cc1,2892,3,3,0,-1,-4,·
CC(C)(C)c1ccc(Cn2nnc3c(=O)[nH]c(C4CCCN(C(=O)Cc5cccs5)C4)nc32)cc1 (centres undefined),8052,5,-3,31*,1,0,4
CCCCCCCCN1C(=O)[C@H](CC(=O)NCc2ccc(OC)c(OC)c2)C[C@@]2(C(=O)OCC)CCCC=C12,6088,·,-3,39*,-1,-2,16
Nc1nnc(COc2cccc(C(F)(F)F)c2)s1,5746,5,-1,-2,0,10,·
CCOc1ccc(NC(=O)c2ccccc2NS(=O)(=O)c2ccc(F)cc2)c([N+](=O)[O-])c1,2623,8,1,30*,0,17,-4
CCCC(=O)N(Cc1cc(=O)[nH]c2ccccc12)c1ccc(OC)cc1,3885,-3,-3,17,-1,-9,·
CC1(Cc2ccc(C(F)(F)F)o2)C(=O)Nc2ccc(-c3cccc(C(F)(F)F)c3)cc21 (centres undefined),3737,·,-1,36*,0,-5,-1
COc1ccc(C2C(C(=O)Nc3ccc(Cl)cc3)CCC(=O)N2c2ccc(OC)cc2)cc1 (centres undefined),·,·,·,6,·,·,·
CCC(C)(C)n1nnnc1C(c1cccnc1)N1CCN(c2cccc(C(F)(F)F)c2)CC1 (centres undefined),3930,-6,0,30*,1,-8,3
COc1ccc(OCC2CN(C3CCCC3)S(=O)(=O)CCO2)cc1 (centres undefined),·,·,·,1,·,·,·
CCCCc1c(-c2ccccc2OC)ncn1Cc1cc(F)cc(F)c1,·,·,·,13,·,·,·
CNc1ccc(Br)cc(C(=O)/C=C/c2ccc(OC)cc2)c1=O,2252,0,9,36*,28,2,-5
CCCCCCCCN1C(=O)[C@H](CC(=O)NCc2cccs2)C[C@@]2(C(=O)OCC)CCCC=C12,5818,·,-1,31*,0,-6,14
Cc1ccc([C@H]2C[C@@H](O)[C@H](n3cc(-c4ccc(F)cc4)nn3)CN2C(=O)C2CCCCC2)cc1,3482,·,0,31*,0,-2,4
COc1c2c(c(OC)c3c1c(=O)c1ccccc1n3C)OCO2,3771,·,2,54*,0,-4,-20
C=CCC[C@@H](Cc1ccc(F)cc1)C(=O)OC[C@H](C)NC(=O)[C@@H](CC=C)CC(=O)N(CCO)Cc1ccccc1,3291,·,0,32*,0,2,5
Nc1cnn(Cc2ccc(F)cc2)c1,4622,-2,0,6,0,1,·
COc1ccc(CN2C[C@]3(C=C4CCCCC4n4c(=O)n(-c5ccccc5)c(=O)n43)N=C2NC(=O)c2ccccc2)c(OC)c1 (some centres undefined),·,·,·,5,·,·,·
COc1ccc2c(=O)c3c(=O)n(Cc4ccco4)c(-c4ccccc4)nc3oc2c1,10518,-4,2,0,0,-1,·
Cc1nn(-c2ccc(F)cc2)c(C)c1NS(=O)(=O)c1ccc(Cl)cc1,4059,-2,-1,30*,1,10,-9
Cc1onc(-c2ccccc2Cl)c1C(=O)N1CCC(Cc2ccccc2)CC1,4603,2,-1,32*,2,5,-23
CN(Cc1ccccc1F)C(=O)Cn1c(-c2cncs2)nc2ccccc21,·,·,·,-3,·,·,·
SMILES,Bead autofluor,SARS 3CLpro inh,Anthrax LF prot,CCHF vOTU inh-1,BoNT A protease,BoNT F protease,CCHF vOTU inh-2
O=c1[nH]nc(CNc2ccc(C(F)(F)F)cc2)c2ccccc12,2002,0,-2,2,0,-3,·
CCc1nc2ccccc2n1Cc1ccccc1OC,2792,3,-3,2,0,-4,·
Cc1ccc(OCc2nn3c(C4CCCCC4)nnc3s2)cc1,·,·,·,16,·,·,·
Cc1cccc(NC(=O)C23CCC(C)(/C(=N/O)C2)C3(C)C)c1 (centres undefined),9991,-4,0,-3,-1,2,·
COc1ccccc1CNC(=O)COC(=O)C1CCN(c2ccc(C(F)(F)F)cn2)CC1,5209,·,-1,44*,4,4,-10
CC1CCCCC1C(=O)N1CCC(Oc2cccnc2)CC1 (centres undefined),·,·,·,-1,·,·,·

# High-throughput results: PubChem, several laboratories
